Assay [1] deals with TRPC4 beta (transient receptor potential cation channel C4), mouse. Briefly: activators of mouse TRPC4 channel, confirmation, cell-based, Fluo4 calcium, HEK293 TRPC4beta/mu-opioid, duplicates, 10 µM (AID 2426;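 active = fluorescence ratio normalized to control raised more than 50% in primary screen plus both repeat runs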). The settings on record: Fluo4 calcium fluorescence, at 10 µM; stronger effect = higher value.
Assay [2] relates to transient receptor potential cation channel C4 beta (TRPC4), mouse. The assay is described as follows: activators of mouse TRPC4 channel, confirmation, cell-based, second round, Fluo4, HEK293 TRPC4beta/mu-opioid, 1 µM (AID 2461;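 active = primary screen active and over 50% activation in each of two duplicate runs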). Particulars: Fluo4 calcium fluorescence, at 1 µM; stronger effect = higher value.
For assay [3], the system named is TRPC4 (transient receptor potential cation channel C4 beta), mouse. The assay is described as follows: positive allosteric modulators of mouse TRPC4, confirmation, cell-based, second round, Fluo-4, HEK293 TRPC4beta/mu-opioid, 1 µM (AID 2554;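 active = primary screen hit whose fluorescence ratio, in both repeats, exceeds the weak agonist control mean by 3 SD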). Particulars: DAMGO EC20, Fluo-4 calcium flux, at 1 µM; stronger effect = higher value. (Calcium assays in cells follow changes in intracellular calcium, usually with a dye or a luminescent sensor.)

Assay [4] relates to TRPC4 beta (transient receptor potential cation channel C4), mouse. Briefly: positive allosteric modulators of mouse TRPC4, confirmation, cell-based, Fluo-4, HEK293 TRPC4beta/mu-opioid (AID 2555;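 active = primary screen hit whose calcium fluorescence ratio, in both repeats, exceeds the weak agonist control mean by 3 SD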). The settings on record: DAMGO EC20, Fluo-4 calcium flux, at 10 µM; stronger effect = higher value.
Assay [5] addresses Short transient receptor potential channel 4 (Mus musculus) (UniProt Q9QUQ5). The assay is described as follows: inhibitors of mouse TRPC4 channel, confirmation, cell-based, Fluo4, HEK293 TRPC4beta/mu-opioid (AID 2636;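 active = calcium signal cut by more than 3 SD below the full-agonist control yet still positive, in both repeats and the earlier primary screen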). The settings on record: DAMGO, Fluo4 calcium flux, at 10 µM; stronger effect = higher value.
For assay [6] the target is unchanged. The assay is described as follows: inhibitors of mouse TRPC4 channel, confirmation, cell-based, second round, Fluo4, HEK293 TRPC4beta/mu-opioid, 1 µM (AID 2637).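 As to inhibition: percent of integrated ratio relative to wells lacking test compound.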 The settings on record: Fluo4 calcium flux, DAMGO, at 1 µM; stronger effect = higher value.
Assay [7] has the same target. The assay is described as follows: mouse TRPC4 channel activators, dose response, cell-based, HEK293 TRPC4/mu-opioid, Fluo-4 calcium (AID 434937;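 active = primary screen activator hit with a dose response curve and TRPC4 channel activation at any tested dose; inactive = no activation, no dose response, or not a primary hit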).
Assay [8] has the same target. Briefly: TRPC4 positive allosteric modulators, dose response, cell-based, HEK293 TRPC4/mu-opioid, Fluo-4 calcium, EC20 DAMGO (AID 434941;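 active = earlier screen potentiator hit that boosts the TRPC4 ion channel at some dose, with a dose response; inactive = no potentiation, no dose response, or not a prior hit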;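 also: calcium entry triggered by an EC20 dose of DAMGO at the co-expressed mu-opioid receptor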).
Assay [9] has as its target Short transient receptor potential channel 6 (Mus musculus) (UniProt Q61143). Briefly: inhibition of mouse TRPC6 channel, confirmation, selectivity assay for TRPC4 inhibitor project, cell-based, HEK293, membrane potential dye, duplicate (AID 434948;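 active = active in primary screen and both duplicates, each dropping signal beyond three positive-control SD with fluorescence still positive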). Particulars: HEK293 TRPC6, membrane potential dye fluorescence, at 10 µM, stimulated with maximal-effect acetylcholine; stronger effect = higher value.

Assay [10] shares this target. The assay is described as follows: activation of mouse TRPC6 channel, confirmation, selectivity assay for TRPC4 activator project, cell-based, HEK293, membrane potential dye, duplicate (AID 434950;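 active = membrane potential signal rise above negative control mean plus 3 SD in both duplicates, also active in the earlier TRPC4 screen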). The settings on record: HEK293 TRPC6, membrane potential fluorescence, at 10 µM; stronger effect = higher value.
Assay [11] shares this target. Briefly: TRPC6 potentiation by TRPC4 potentiator hits, confirmation, selectivity assay for TRPC4 potentiator project, HEK293 cells, membrane potential dye, duplicate (AID 434952;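 active = compound raising the membrane signal above positive-control mean plus 3 SD in both repeats, and a primary screen hit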). The settings on record: HEK293 TRPC6, membrane potential dye fluorescence, at 10 µM, maximal acetylcholine added after compound; stronger effect = higher value.
Assay [12] has as its target Short transient receptor potential channel 4 (Mus musculus) (UniProt Q9QUQ5). The assay is described as follows: calcium flux activators in TRPC4/5HT1a cells, counter-screen for TRPC4 activator project, cell-based, second counter screen, HEK293 TRPC4/5HT1a, Fluo-4 (AID 434977;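 active = calcium signal rise above buffer-control mean plus 5 SD in both duplicates, and also a hit in the primary screen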). Particulars: Fluo-4 calcium flux, at 10 µM; stronger effect = higher value.
A short description of assay [13]: calcium flux inhibitors in TRPC4/5HT1a cells, confirmation, counter-screen for TRPC4 inhibitor project, cell-based, second counter screen, HEK293 TRPC4/5HT1a, Fluo-4 (AID 434978;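 active = primary screen active whose calcium signal fell more than 3 SD beyond the full-serotonin control mean in both duplicate plates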;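 as to outcome: serotonin given first at submaximal then at maximal dose after compound preincubation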). Particulars: Fluo-4 calcium flux, at 10 µM, serotonin added to trigger calcium flux; stronger effect = higher value.
The subject of assay [14] is TRPC4 (mouse), co-expressed with 5HT1a in HEK293. The assay is described as follows: calcium flux potentiators in TRPC4/5HT1a cells, confirmation, counter-screen for TRPC4 potentiator project, cell-based, second counter screen, HEK293 TRPC4/5HT1a, Fluo-4 (AID 434979;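 active = signal rise over 3 SD above mean of control wells given weak agonist, in both repeats and first screen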). Particulars: Fluo-4 calcium flux, at 10 µM, serotonin added at its EC20 dose; stronger effect = higher value.
Assay [15] can be described thus: calcium flux activation in mu-opioid HEK293 cells, confirmation, counter-screen for TRPC4 activator project, cell-based, HEK293 mu-opioid receptor line (AID 449723;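 active = hit in primary screen, with calcium signal over 5 SD above buffer well mean in both duplicates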;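 also: counter screen cells carry the mu-opioid receptor alone and lack TRPC4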). The settings on record: Fluo-4 calcium fluorescence, at 10 µM; stronger effect = higher value.
Assay [16] can be described thus: calcium flux enhancement in mu-opioid HEK293 cells, confirmation, counter-screen for TRPC4 allosteric potentiator project, cell-based, HEK293 mu-opioid receptor line (AID 449724;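 active = calcium signal rise more than 3 SD above the low-dose agonist control mean, in both duplicate plates and the primary screen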;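 also: HEK293 cells carrying mu-opioid receptor only with no TRPC4 channel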). The settings on record: Fluo-4 calcium flux, at 10 µM, compound added before EC20 DAMGO stimulus; stronger effect = higher value.
Assay [17] concerns the target Short transient receptor potential channel 4 (Mus musculus) (UniProt Q9QUQ5). The assay is described as follows: mouse TRPC4 channel inhibitors, dose response, cell-based, HEK293 TRPC4/mu-opioid, Fluo-4 calcium (AID 434942;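 active = primary screen inhibitor hit that blocks the TRPC4 channel at some tested dose, yielding a dose curve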).

We go through eight compounds from PubChem BioAssay.

For some assays here: Measured potencies and affinities stand elsewhere. The source made the active and inactive calls.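 The calls were made as follows, unless noted: active = calcium signal ratio cut to more than 3 SD under the fully stimulated control mean yet still positive, in both repeats and the primary screen; inactive = the rest.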

Chain of Short transient receptor potential channel 4 (Mus musculus) (Q9QUQ5 whole entry, looked up): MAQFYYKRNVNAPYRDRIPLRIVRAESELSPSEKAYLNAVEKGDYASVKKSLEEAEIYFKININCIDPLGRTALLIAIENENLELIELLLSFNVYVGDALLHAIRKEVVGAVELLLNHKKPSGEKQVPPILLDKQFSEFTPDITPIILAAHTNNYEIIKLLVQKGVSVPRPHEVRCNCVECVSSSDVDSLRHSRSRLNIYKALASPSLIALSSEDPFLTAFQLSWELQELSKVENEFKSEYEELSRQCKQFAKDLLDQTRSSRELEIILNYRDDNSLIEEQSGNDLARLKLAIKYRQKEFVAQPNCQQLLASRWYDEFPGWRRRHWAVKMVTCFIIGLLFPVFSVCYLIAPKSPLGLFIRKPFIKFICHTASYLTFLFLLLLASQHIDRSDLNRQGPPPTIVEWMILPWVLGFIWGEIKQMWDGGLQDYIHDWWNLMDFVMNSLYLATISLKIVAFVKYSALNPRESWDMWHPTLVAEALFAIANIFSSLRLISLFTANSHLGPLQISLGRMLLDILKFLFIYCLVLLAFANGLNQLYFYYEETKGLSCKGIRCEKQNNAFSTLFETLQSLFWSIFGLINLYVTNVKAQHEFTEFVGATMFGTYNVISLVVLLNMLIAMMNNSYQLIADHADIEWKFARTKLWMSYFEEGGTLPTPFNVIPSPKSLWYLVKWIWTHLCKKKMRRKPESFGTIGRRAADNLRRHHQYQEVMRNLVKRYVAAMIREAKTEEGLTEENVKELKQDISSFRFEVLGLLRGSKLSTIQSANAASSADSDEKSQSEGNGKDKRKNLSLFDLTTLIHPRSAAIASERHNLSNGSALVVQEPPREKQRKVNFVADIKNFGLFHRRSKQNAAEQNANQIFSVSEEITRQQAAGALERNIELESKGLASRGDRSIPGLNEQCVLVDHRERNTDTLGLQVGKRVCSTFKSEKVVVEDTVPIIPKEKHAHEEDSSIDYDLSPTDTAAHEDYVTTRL
Chain of Short transient receptor potential channel 6 (Mus musculus) (Q61143 whole entry, looked up): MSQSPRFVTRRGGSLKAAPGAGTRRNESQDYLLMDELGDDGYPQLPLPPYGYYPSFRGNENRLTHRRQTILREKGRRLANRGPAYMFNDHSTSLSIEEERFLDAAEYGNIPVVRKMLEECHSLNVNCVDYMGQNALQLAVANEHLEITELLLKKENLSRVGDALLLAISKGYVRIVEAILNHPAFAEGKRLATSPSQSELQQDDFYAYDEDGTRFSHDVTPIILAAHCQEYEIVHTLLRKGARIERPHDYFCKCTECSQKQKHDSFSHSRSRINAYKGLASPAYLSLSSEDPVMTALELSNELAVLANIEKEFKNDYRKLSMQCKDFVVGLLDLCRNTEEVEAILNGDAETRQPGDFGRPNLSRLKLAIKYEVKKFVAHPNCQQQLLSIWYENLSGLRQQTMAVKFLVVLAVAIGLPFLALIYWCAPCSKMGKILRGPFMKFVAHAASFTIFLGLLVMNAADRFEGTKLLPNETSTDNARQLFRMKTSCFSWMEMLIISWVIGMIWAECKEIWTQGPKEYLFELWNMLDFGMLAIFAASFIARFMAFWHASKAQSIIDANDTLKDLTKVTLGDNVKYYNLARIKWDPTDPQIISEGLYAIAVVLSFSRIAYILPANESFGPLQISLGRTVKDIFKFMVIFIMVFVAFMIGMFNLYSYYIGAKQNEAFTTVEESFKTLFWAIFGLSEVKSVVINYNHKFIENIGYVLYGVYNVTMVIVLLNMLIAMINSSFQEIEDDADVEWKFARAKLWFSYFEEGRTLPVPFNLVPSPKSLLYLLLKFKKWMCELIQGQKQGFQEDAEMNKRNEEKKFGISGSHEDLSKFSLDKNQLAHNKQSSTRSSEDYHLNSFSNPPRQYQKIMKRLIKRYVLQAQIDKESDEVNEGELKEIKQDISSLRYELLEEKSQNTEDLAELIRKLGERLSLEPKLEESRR

For orientation: inhibition means how much of the control response was suppressed. Turning to `CN1CCN(c2nc3c(c(=O)n(C)c(=O)n3C)n2CC(=O)C23CC4CC(CC(C4)C2)C3)CC1`, the outcome in [1], in [2], in assay [3], in assay [4], in assay [7] and in [8] was inactive. In addition, the compound was called inactive in assay [9], in [10], in [11], in [12], in [14] and in assay [15]. The outcome in [16] was inactive. Moreover, the results for the inhibition in assay [5], in [6] and in assay [13] were 92% (active), 63% (active) and 17% (active), respectively.
Turning to `CCCOc1ccc(-c2nc(SCc3ccccc3)[nH]c(=O)c2C#N)cc1OC`, the outcome in assay [1], in [2], in assay [3], in [4], in assay [6] and in assay [7] was inactive. The result in assay [8], in assay [9], in assay [10], in assay [11], in assay [12] and in assay [13] was inactive. Further, the outcome in assay [14], in assay [15] and in assay [16] was inactive. For the same compound, the inhibition in [5] is 66% (active).
Turning to `CC(=O)Oc1ccc(/C=C(\NC(=O)c2ccco2)C(=O)NCc2ccccc2)cc1`, the result in [1], in assay [2], in assay [3], in [4], in assay [6] and in assay [7] was inactive. Further, the result in assay [8], in assay [9], in assay [10], in assay [11], in assay [12] and in [14] was inactive. The outcome in assay [15] and in assay [16] was inactive. The inhibition in assay [5] was 82% (active); in assay [13], 44.5% (active).
As to `O=C(CN1CCN(Cc2ccccc2Cl)CC1)N=Nc1c(O)[nH]c2ccccc12`, the outcome in assay [1], in assay [2], in assay [3], in assay [4], in [7] and in assay [8] was inactive. Further, the compound was called inactive in assay [9], in [10], in [11], in [12], in assay [13] and in assay [14]. Besides, the outcome in [15] and in [16] was inactive. The inhibition in assay [5] is 90% (active); in assay [6], 50% (active).
Take `c1ccc(CNc2c3ccccc3nc3ccccc23)cc1`: the outcome in assay [1], in [2], in assay [3], in [4], in [7] and in assay [8] was inactive. Besides, the compound was classed as inactive in [10], in assay [11], in [12], in assay [14], in [15] and in assay [16]. Moreover, the inhibition in [5] was 95% (active); in assay [6], 60% (active); in assay [9], 38% (active); in assay [13], 23.7% (active).
On to `Fc1cccc(Nc2c3c(nc4ccccc24)CCC3)c1`, for which the result in assay [1], in [2], in assay [3], in [4], in assay [6] and in assay [7] was inactive. In addition, the outcome in assay [8], in [9], in [10], in assay [11], in assay [12] and in [14] was inactive. Moreover, the result in [15] and in assay [16] was inactive. Also, the inhibition in assay [5] was 96% (active); in assay [13] it was 14.9% (active).
As for `Cc1ccc(-c2csc(N(CCCN(C)C)C(=O)c3ccco3)n2)cc1`, the result in assay [1], in assay [2], in [3], in assay [4], in [5] and in assay [7] was inactive. Moreover, the result in [8], in assay [10], in assay [11], in [12], in assay [13] and in assay [14] was inactive. For the same compound, the result in assay [15] and in assay [16] was inactive. The inhibition was 52% (active) in [6] and 37.5% (active) in [9].
Regarding `C1CCN(c2nc(N3CCCC3)nc(N3CCNCC3)n2)C1`, the result in assay [1], in assay [2], in assay [3], in assay [4], in assay [5] and in assay [6] was inactive. Besides, the result in [7], in assay [17], in assay [9], in assay [10], in assay [11] and in [12] was inactive. Moreover, the outcome in assay [13], in [15] and in assay [16] was inactive. Besides, the potentiation in assay [14] is 18.4% (active).
